From PubChem BioAssay
Cruzain inh noDet – qHTS Assay for Promiscuous and Specific Inhibitors of Cruzain (without detergent). Potency, µM, hits mostly inhibitors. Cruzipain (Trypanosoma cruzi), P25779. 2.3% of 200,000 active. purified cruzain, Z-FR-AMC fluorescence, no detergent; also: nearly all actives have a fitted effect of over 40% in size
Target sequence (P25779 123-467 limits assumed): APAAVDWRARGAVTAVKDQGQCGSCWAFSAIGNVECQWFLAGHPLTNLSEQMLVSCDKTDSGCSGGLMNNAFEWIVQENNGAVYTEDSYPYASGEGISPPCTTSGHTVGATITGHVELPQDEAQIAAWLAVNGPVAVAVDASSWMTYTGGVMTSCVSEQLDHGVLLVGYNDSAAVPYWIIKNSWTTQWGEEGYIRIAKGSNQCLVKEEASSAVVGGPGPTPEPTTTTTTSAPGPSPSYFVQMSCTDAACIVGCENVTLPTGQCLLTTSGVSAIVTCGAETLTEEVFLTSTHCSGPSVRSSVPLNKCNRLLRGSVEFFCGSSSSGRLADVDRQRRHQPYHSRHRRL
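Detergent-free condition (0.00005% Triton X-100) in acetate buffer pH 5.5 with DTT. 1.5 nM enzyme and compound were pre-mixed 15 min, then 2 uM Z-FR-AMC substrate added; reaction progress from fluorescence change between first and third reads (60 s).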
NS1 inh – qHTS Assay for Inhibitors of Influenza NS1 Protein Function; Potency, µM (series often up to 46.1 µM); 0.4% of 270,000 active; calls by dose curve; also: actives are rising curves; nearly all actives have a fitted effect of over 50% in size
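S. cerevisiae expressing influenza A NS1, grown in glucose, washed, then diluted 1:100 into pH 6.0 -URA galactose medium with 23 nl compound. Growth recovery read as OD600; NS1-free strain serves as control.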
Cruzain Triton – qHTS Assay for Promiscuous and Specific Inhibitors of Cruzain (with detergent). purified cruzain, Z-FR-AMC fluorescence, 0.01% Triton. Potency, µM, most hits filed as inhibitors. 0.43% of 200,000 active; also: nearly all actives have a fitted effect of over 40% in size
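Cysteine protease activity tested under reducing, mildly acidic conditions (100 mM sodium acetate pH 5.5, 5 mM DTT) plus 0.01% Triton X-100. Cruzain 1.5 nM; substrate Z-FR-AMC 2 uM; 15 min compound preincubation at room temperature.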
Each line names hits and unclear results; the compound was inactive in the other large screens; ! = repeats disagree. This excerpt belongs to a sample that is enriched for hits. Unless noted, calls follow the shape of the dose curve; as a rule, active = well fitted curve in the direction sought with a large enough effect; inconclusive = small, poorly fitted or top-dose-only effect, or another doubt; inactive = no such curve, though single readings can be large; an effect the other way counts as inactive or inconclusive.

COc1ccc2c(c1-c1c3c(cc(Br)c1OC)CCCC3)CCCC2	none (no result: NS1 inh)
NC(=S)N/N=C/c1cc([N+](=O)[O-])ccc1OCCOc1ccccc1	Cruzain inh noDet 0.16µM, Cruzain Triton 0.25µM
COc1cc(-c2noc(-c3ccc(N4CCOCC4)c([N+](=O)[O-])c3)n2)cc(OC)c1OC	none (no result: NS1 inh)
CCNc1ncc2nc(-c3cc(F)cc(F)c3)c(=O)n(C)c2n1	Cruzain inh noDet inconclusive (no result: NS1 inh)
N#Cc1c(Nc2ccccc2)sc(C(=O)c2ccccc2)c1N	NS1 inh inconclusive
CCc1ccc(/C=C2/SC(=S)N(CC(=O)Nc3nc4ccccc4s3)C2=O)cc1	Cruzain inh noDet 3.16µM
COc1ccc(OC)c(CCNc2ncnc3onc(C)c23)c1	none (no result: NS1 inh)
CCOc1ccccc1Nc1sc(C(=O)c2ccc(Cl)cc2)c(N)c1S(=O)(=O)c1ccccc1	Cruzain inh noDet 3.16µM (no result: NS1 inh)
O=S(=O)(Nn1c(O)c(C=C2N=c3ccccc3=N2)sc1=S)c1ccccc1	none (no result: Cruzain inh noDet, Cruzain Triton)
Cc1cc(=O)oc2c(CN3CCCCC3)c(O)c(Cl)cc12	Cruzain inh noDet inconclusive, Cruzain Triton inconclusive
CC1CCc2c(sc(NC(=O)CSc3ncnc4c3cnn4-c3ccccc3Cl)c2C#N)C1 (configuration not stated)	Cruzain inh noDet 10µM
Cc1ccc(NC(=O)Cn2c(/C=C/c3ccccc3)nc3ccccc32)cc1C	Cruzain inh noDet 15.8µM
C[C@@H]1CCC2[C@](C)(CO)[C@@H](O)CC[C@]2(C)[C@]12CCC(CO)(CCO)O2 (some centres not stated)	none (no result: NS1 inh)
COc1ccc(CNc2ncnc3ccc(-c4c(C)noc4C)cc23)c(OC)c1	none (no result: NS1 inh)
c1cc(NC2CC2)nc(-c2ccoc2)n1	none (no result: NS1 inh)
Cc1cc(C)c2cc3c(N)c(C(=O)Nc4c(C)[nH]c(=O)[nH]c4=O)sc3nc2c1	NS1 inh 1.41µM
CCn1c(C)cc(/C=C2/NC(=O)N(c3ccccc3)C2=O)c1C	none (no result: Cruzain inh noDet, Cruzain Triton)
Cc1ccc(Cl)cc1Nc1sc(C(=O)c2ccccc2)c(N)c1S(=O)(=O)c1ccccc1	Cruzain inh noDet inconclusive (no result: NS1 inh)
O=C(Cn1cc(SCc2ccc(F)cc2)c2ccccc21)N1CCCC1	none (no result: NS1 inh)
C=CCOc1c(Br)cc(/C=N/NC(N)=O)cc1OC	none
CC(C)n1cc(/C=C2/NC(=O)N(c3cccc(Cl)c3)C2=O)c2ccccc21	Cruzain inh noDet 15.8µM
Cc1cccc(NC(=S)N/N=C/c2ccc(Cl)c([N+](=O)[O-])c2)c1	Cruzain inh noDet 32µM
O=C(Nc1c(Cl)cccc1Cl)c1ccc(-c2ccccc2)cc1	none
COc1cc(NC(=O)c2ccc(-c3nc(COc4ccccc4)c(C)o3)cc2)cc(OC)c1	none (no result: NS1 inh)
Cc1nn(-c2ccccn2)c2c1C(c1ccccc1Cl)C1=C(N2)c2ccccc2C1=O (configuration not stated)	none
COC(=O)N1CCC2(CCCN(c3ccc(-c4ccccc4)cc3)C2)CC1	none (no result: NS1 inh)
Cc1ccc(-n2cc(CNCCN3CCOC3=O)c(-c3cccc(C)c3)n2)cc1	none (no result: Cruzain inh noDet, Cruzain Triton)
COc1ccccc1CNC(=O)c1cnc2sc(N3CCCCC3)nn2c1=O	none (no result: NS1 inh)
N.N.N.N.N.N.N.N.N.N.N.N.N.N.O.O.[Cl-].[Cl-].[Cl-].[Cl-].[Cl-].[Cl-].[Ru].[Ru].[Ru]	none
CCCC(=O)Nc1nc(-c2ccc3c(c2)CCN3S(C)(=O)=O)cs1	none
CCCC(=O)Cl	none (no result: NS1 inh)
Nc1nonc1-c1nc2ccccc2n1CC(=O)N/N=C\c1ccc(-c2ccc(Cl)cc2)o1	Cruzain inh noDet 3.98µM
Cc1cc(=O)oc2c(CN3CCCC3)c(O)ccc12	none (no result: Cruzain inh noDet, Cruzain Triton)
Cn1c(=O)c(-c2cc(F)cc(F)c2)nc2cnc(N3CCNCC3)nc21	none (no result: NS1 inh)
CCOc1ccc(Nc2nc(-c3cccc(Cl)c3)c3c(n2)-c2ccccc2OC3)cc1	none (no result: NS1 inh)
CCN1CCN(Cc2c(O)ccc3c(C)cc(=O)oc23)CC1	none (no result: Cruzain inh noDet, Cruzain Triton)
COCCn1c(=O)c(-c2ccc(Cl)cc2)nc2cnc(OC)nc21	none (no result: NS1 inh)
Cc1cc2c(cc1C)CSC(c1ccc3ccccc3c1O)SC2	Cruzain inh noDet 25.1µM
CCCCCCCCCCCCC/C=C\[C@@H](O)[C@@H](N)CO	none (no result: NS1 inh)
CCOc1ccc2c(c1)sc1nc(=O)n(-c3ccc(Cl)c(Cl)c3)c(=O)n12	none (no result: NS1 inh)
OC(c1ccc(Cl)cc1)(c1ccc(Cl)cc1)C(Cl)(Cl)Cl	none (no result: NS1 inh)
O=C(C1=NN(c2ccccc2)C2C(=O)N(c3ccc(Cl)cc3)C(=O)C12)c1ccccc1 (configuration not stated)	Cruzain inh noDet 10µM
Cc1cc(/C=C2\SC(=S)N(Cc3ccco3)C2=O)c(C)n1-c1ccccc1	Cruzain inh noDet 10µM, NS1 inh inconclusive
Cc1nn(-c2ccccn2)c2c1C(c1c(F)cccc1Cl)C1=C(N2)c2ccccc2C1=O (configuration not stated)	Cruzain inh noDet 25.1µM
COc1cccc(C(=O)c2sc(Nc3ccc(F)c(Cl)c3)nc2N)c1	none (no result: NS1 inh)
O=C(CS(=O)(=O)c1ccc(Cl)cc1)Nc1nc2ccc(Br)cc2s1	Cruzain inh noDet 7.94µM (no result: NS1 inh)
Cc1cc(Nc2cc(Cl)ccc2C)n2nc(-c3ccccc3)nc2n1	none (no result: NS1 inh)
Cc1ccc(S(=O)(=O)c2cc(OC(=O)c3ccco3)ccc2OC(=O)c2ccco2)cc1	none
CCc1ccc(NC(=O)C(C)Oc2nnc(-c3cccs3)c(-c3cccs3)n2)cc1 (configuration not stated)	Cruzain inh noDet 20µM
COc1ccc(NC(=O)CCCc2nnc3n(CCC(C)C)c(=O)c4sccc4n23)cc1Cl	none (no result: NS1 inh)
O=C(CSc1nnc2c3ccccc3c3ccccc3c2n1)Nc1ccccc1F	Cruzain inh noDet 7.9µM
Cc1ccc(CNC(=O)c2cnc3c(-c4ccccc4)c(C)nn3c2C)o1	none (no result: NS1 inh)
O=c1c2c(-c3ccccc3)csc2ncn1/N=C/c1c2ccccc2cc2ccccc12	Cruzain inh noDet 10µM
COc1ccc(CNC(=O)Cn2c(=O)nc(-c3ccccc3)c3cc(Cl)ccc32)cc1OC	none (no result: NS1 inh)
CN(C)c1ccc(-c2nnn(CC(=O)N3c4ccccc4CCc4ccccc43)n2)cc1	Cruzain inh noDet 31.6µM
O=C(NC(=S)NCc1ccc(-c2nc3ccccc3s2)cc1)c1ccco1	Cruzain inh noDet inconclusive
Cc1cccc(-c2nc(CCNC(=O)COc3ccccc3)cs2)c1	none (no result: NS1 inh)
O=C1CN(C(=O)Nc2ccccc2Cl)C(c2ccccc2)c2c(sc3c2CCCC3)N1 (configuration not stated)	none (no result: NS1 inh)
COc1cc2nc(SCc3ccc(Cl)cc3Cl)n(Cc3cccs3)c(=N)c2cc1OC	Cruzain inh noDet 7.9µM, NS1 inh inconclusive
